# MITF primary = blocks human microphthalmia-associated transcription factor | O75030 | AlphaScreen MITF homodimerization, bead proximity signal | inhibition, % at 2.6 µM | 650,000 tested, 0.91% active; in the data active = inhibition above about 50%;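 note: 0% = vehicle wells with protein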
# FBW7 activator = human FBW7 E3 ligase activation, primary screen; Q969H0; normalized activity (activation), % at 26.1 µM; 650,000 tested, 0.13% active; AlphaScreen FBW7–phospho-cyclin E peptide binding, activator screen; AID 1259310; in the data active = normalized activity above about 1.9%;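 note: purified mutant Fbw7 with reduced substrate affinity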
# TEAD-YAP inh = TEAD-YAP interaction inhibition. HEK-TIYL cells, TEAD-Gal4/YAP UAS-luciferase luminescence. inhibition, % at 9.12 µM. 640,000 tested, 1.4% active; in the data active = inhibition above about 32%;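 note: 0% = median of test compound wells and 100% = reference inhibitor wells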
# GPR151 ag = human GPR151 activation; activation, % at 11.2 µM; PathHunter beta-arrestin GPR151 cells, luminescence; 650,000 tested, 1% active; Q8TDV0; AID 1508602; in the data active = activation above about 4.9%;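 note: 0% = median of compound wells and 100% = cells with positive control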
# GPR151 confirm = confirmation of human GPR151 activators. shares compounds with GPR151 ag. GPR151 PathHunter beta-arrestin cells, luminescence, 90 min; % of EA-reagent control over plate median. activation, % at 11.2 µM. 6,700 tested, under 10 active. AID 1508609;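 active = mean percent activation across replicates above the confirmation screen cutoff of 4.91%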
# GPR119 ag = activates human GPR119 in a GPR151 counter-screen | activation, % at 11.2 µM | GPR119 PathHunter beta-arrestin cells, luminescence, 90 min; 0 = compound-well median, 100 = enzyme-acceptor control | 6,700 tested, 0.3% active | AID 1508611 | shares compounds with GPR151 ag;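 active = mean percent activation in the counterscreen above 29.09%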;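 note: counterscreen on off-target GPR119 to flag nonselective hits from the GPR151 activator screen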
# Target sequence (Q8TDV5 whole entry, looked up): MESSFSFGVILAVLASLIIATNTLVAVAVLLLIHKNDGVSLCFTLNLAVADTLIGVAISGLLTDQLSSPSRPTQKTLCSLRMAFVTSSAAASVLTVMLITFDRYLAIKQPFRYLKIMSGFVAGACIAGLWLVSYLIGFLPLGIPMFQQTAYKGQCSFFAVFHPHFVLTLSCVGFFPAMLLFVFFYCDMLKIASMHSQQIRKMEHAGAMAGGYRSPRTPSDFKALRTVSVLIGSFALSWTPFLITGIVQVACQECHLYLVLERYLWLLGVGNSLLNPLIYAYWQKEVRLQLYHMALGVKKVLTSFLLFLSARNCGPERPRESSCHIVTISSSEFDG
# An asterisk follows results filed as active; / = not tested or not shown. Rows were chosen to be rich in hits. Some 3.4% of all compounds tested hit in one or more screens of this group.
SMILES,MITF primary,FBW7 activator,TEAD-YAP inh,GPR151 ag,GPR151 confirm,GPR119 ag
COc1cc(OC)c(/C=N/N2C(=O)C3C4C=CC(C5CC45)C3C2=O)cc1Br (stereo not given),15.2,0.4,2.9,0.8,/,/
CCOc1ccccc1Nc1nc(-c2c(C)nc3ccccn23)cs1,-0.5,-0.3,7.0,0.3,/,/
COc1cccn2c(C(=O)Nc3ccc(Cl)cc3)c(C(F)(F)F)nc12,10.5,-0.2,0.0,14.2*,0.5,8.2
COc1ccc(Nc2nc(-c3cc(OC)c(OC)c(OC)c3)nc3ccccc23)cc1OC,-2.8,0.2,26.9,0.8,/,/
O=C(Nc1ccccc1C(=O)NCCc1ccccc1)c1ccccc1Cl,31.4,0.1,13.1,1.1,/,/
CCc1nccn1S(=O)(=O)c1ccc(OC)c2ccccc12,-466.4,0.0,3.9,6.8*,-0.1,1.8
Cc1ccc(CN2CCNC(=O)C2CC(=O)N2CCCN(Cc3ccccn3)CC2)o1 (stereo not given),12.8,-0.2,-0.8,5.6*,0.3,1.5
OC1CCN(C2CCN(c3nncc(-c4ccc(C(F)(F)F)cc4)n3)CC2)CC1,-2.0,0.0,18.6,7.3*,0.0,-3.9
Cc1ccc(/C=C2\N=C(C3CCCCC3)OC2=O)cc1,21.2,0.1,2.6,0.4,/,/
[O-]/[N+](=C\c1ccc(F)cc1)c1ccccc1,-0.6,0.2,6.5,-0.8,/,/
CC(C)N(CCNC(=O)c1cccc(Nc2ccnn2C)n1)C(C)C,9.9,-0.1,-4.2,6.1*,-1.3,-17.2
O=C(CN1CC(=O)Oc2ccccc21)NCC1CCCO1 (stereo not given),2.6,0.4,-18.1,13.2*,-1.3,-9.3
COC(=O)c1ccc(NC(=O)c2c(NCc3ccc(C)o3)sc3c2CCCC3)cc1,14.2,-0.2,-6.8,8.1*,1.5,0.1
CCOC(=O)C1CCCN(c2c(N3CCN(c4cccc(Cl)c4)CC3)c(=O)c2=O)C1 (stereo not given),-7.4,-0.1,8.0,0.9,/,/
CCCC1=NN2C(=N)/C(=C/c3ccc(-c4ccc(C(=O)OCC)cc4)o3)C(=O)N=C2S1,3.5,-0.1,-0.1,5.2*,1.0,18.6
COc1ccc(Nc2nc(=S)[nH]c3cc(OC)c(OC)cc23)cc1OC,3.1,0.0,7.9,6.6*,0.5,9.3
COc1cccc2cc(-c3nc(N)sc3C)c(=O)oc12,-2.5,-0.1,-27.2,-2.7,/,/
O=C1CCCN1CCn1cnc2c(NCCO)nc(Nc3ccc(N4CCOCC4)cc3)nc21,10.8,0.1,-4.1,5.6*,0.2,0.4
CC1CC(C)CN(C(=O)CSC2=Nc3ccccc3C3=NC(C(C)C)C(=O)N23)C1 (stereo not given),-12.4,-0.2,-9.6,1.1,/,/
COCc1ccc(CN2CCN(Cc3ccsc3)C(CCO)C2)o1 (stereo not given),3.0,0.1,-1.3,-1.5,/,/
C[C@@H](N)COc1ncccc1C(=O)Nc1ccc2[nH]ncc2c1,2.7,0.3,-14.2,-1.4,/,/
CCN1C(=O)C(=Cc2ccc(-c3cccc(C(=O)O)c3)o2)C(=O)N(CC)C1=S,47.4,0.2,0.1,-0.7,/,/
O=C(NCc1cccc(C(F)(F)F)c1)C1CCN(c2ccc(NC3CCN(Cc4ccccc4)CC3)nn2)CC1,15.1,-0.1,38.3*,5.6*,-0.9,-10.4
O=c1[nH]c2cc(Cl)c(Cl)cc2[nH]c1=O,22.4,0.2,-16.7,5.5*,-1.0,-4.2
COc1ccc(-c2nnc3sc(NC(=O)C(C)C)nn23)cc1OC,-2.8,-0.1,7.9,14.3*,1.6,-6.5
CCCN1C(=O)/C(=C/c2ccc(O)c(OC)c2)SC1=S,8.9,-0.3,-4.4,5.1*,1.1,9.5
CC(=O)Nc1ccc(S(=O)(=O)N(C)CCOCc2ccccc2)cc1,25.1,0.6,7.6,5.4*,0.1,-5.9
COc1ccc2ccccc2c1/C=C1\C(=O)NC(=O)N(c2ccc([N+](=O)[O-])cc2)C1=O,10.4,-0.1,7.7,6.7*,-0.4,-0.1
Cc1ccccc1CN1CCC(N2CCC(C(=O)N3CCCC3)CC2)CC1,2.3,0.0,6.3,0.5,/,/

# Bioassay records deposited in PubChem BioAssay by The Scripps Research Institute Molecular Screening Center.
